Drawing on the supplement of paper PMC8285479, this text covers normalised cell viability for 7 molecules.

The test relates to NCI-H1944. Kind of test: normalised cell viability (NPI; 0 = phenylarsine oxide control, 1 = DMSO control) (fraction of DMSO control); NCI-H1944 is a non-small cell lung cancer line; higher = more viable cells (less compound toxicity). The following applies: 6 days.
[1] abbreviates: glucocorticoid arm: hydrocortisone 2.75 uM co-treatment, compound 1 µM.
[2] abbreviates: glucocorticoid arm: hydrocortisone 2.75 uM co-treatment, compound 5 µM.
Setting [3] is: glucocorticoid arm: hydrocortisone 2.75 uM pre-treated 2 days and continued, compound 1 µM.
Setting [4] is: glucocorticoid arm: hydrocortisone 2.75 uM pre-treated 2 days and continued, compound 5 µM.
Setting [5] is: glucocorticoid arm: vehicle, compound 1 µM.
The mark [6] stands for this setting: glucocorticoid arm: vehicle, compound 5 µM.

Counter-ions that a name gives are not always drawn. ± gives the standard deviation of the averaged measurements. Whole data set: some 1,900 compounds, median “normalised cell viability (NPI; 0 = phenylarsine oxide control, 1 = DMSO control)” near 1, cut for the lowest 2% near 0.039. The full list was thinned out, with the lowest values kept by preference.
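Also: CTB read-out in 384-well plates, triplicate wells, NPI normalised per plate against 1 µM phenylarsine oxide (0) and 0.1% DMSO (1) controls.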

For `CCCN(CCC)C1CCc2cccc(O)c2C1` (racemic) [(±)-8-Hydroxy-DPAT hydrobromide], the normalised cell viability is 1.02 ± 0.017 under setting [1]; 1.01 ± 0.01 under setting [2]; 1.01 ± 0.01 under setting [3]; 1.004 ± 0.0098 under setting [4]; 0.9967 ± 0.0058 under setting [5]; 0.9947 ± 0.0067 under setting [6].

As for `C=CCN1CC[C@]23c4c5ccc(O)c4O[C@H]2/C(=N/N=C2\CC[C@@]4(O)[C@H]6Cc7ccc(O)c8c7[C@@]4(CCN6CC=C)[C@H]2O8)CC[C@@]3(O)[C@H]1C5` [Naloxonazine dihydrochloride], the normalised cell viability is 0.9893 ± 0.008 under setting [1]; 1.03 ± 0.02 under setting [2]; 1 ± 0.01 under setting [3]; 1.03 ± 0.064 under setting [4]; 0.9877 ± 0.0015 under setting [5]; 1.01 ± 0.01 under setting [6].

For the molecule `CC[C@H]1CN2CCc3cc(OC)c(OC)cc3[C@@H]2C[C@@H]1C[C@H]1NCCc2cc(OC)c(OC)cc21` [Emetine dihydrochloride hydrate], the normalised cell viability was found to be 0.0625 ± 0.016 under setting [1]; 0.0175 ± 0.00036 under setting [2]; 0.342 ± 0.016 under setting [3]; 0.165 ± 0.0093 under setting [4]; 0.0125 ± 0.001 under setting [5]; 0.0108 ± 0.0029 under setting [6].

`CCCN(CCC)[C@@H]1CCc2c(F)ccc(O)c2C1` [R(+)-UH-301 hydrochloride]: the normalised cell viability came to 1.013 ± 0.0058 under setting [1]; 1.017 ± 0.0058 under setting [2]; 1.03 ± 0.021 under setting [3]; 1.017 ± 0.0058 under setting [4]; 1.02 under setting [5]; 1.017 ± 0.0058 under setting [6].

On to `OC[C@H]1O[C@@H](n2cnc3cc(Cl)c(Cl)cc32)[C@H](O)[C@@H]1O` [5,6-Dichlorobenzimidazole riboside], for which the normalised cell viability runs as follows: under setting [1], 1.007 ± 0.0058; under setting [2], 0.998 ± 0.013; under setting [3], 1.007 ± 0.0058; under setting [4], 1.03 ± 0.01; under setting [5], 0.988 ± 0.008; under setting [6], 0.991 ± 0.0053.

Take `NC1CCc2cc(O)c(O)cc2C1` (configuration not stated) [6,7-ADTN hydrobromide]: the normalised cell viability by setting is: under setting [1], 1.001 ± 0.009; under setting [2], 1.01 ± 0.011; under setting [3], 0.992 ± 0.022; under setting [4], 1.002 ± 0.0068; under setting [5], 0.98433 ± 0.00058; under setting [6], 0.9887 ± 0.0059.

As to `O=C[C@H](Cl)[C@@H](O)[C@H](O)[C@H](O)CO` [2-Chloro-2-deoxy-D-glucose], the normalised cell viability by setting is: under setting [1], 1 ± 0.013; under setting [2], 0.9953 ± 0.0015; under setting [3], 1.01 ± 0.012; under setting [4], 0.994 ± 0.01; under setting [5], 0.9807 ± 0.0011; under setting [6], 0.9817 ± 0.0067.
